# Hit rate of the full screen: of about 48,000 compounds, about 13,000 (27%) showed an effect of 50% or more. Some of the results follow.
# System: Wolbachia pipientis
# Assay: Anti-Wolbachia Cell-Based Screen
# Format: functional
# Set-up: scale not given: in the data most compounds retested in dose-response had high values
# Conditions: 5 µM
row,SMILES,Percent Effect [%]
1,COCc1noc(C2(c3cccc(Cl)c3)CCOCC2)n1,-3.313
2,CC(C)CN1CCN(C(=O)Nc2cc(C(F)(F)F)c[nH]c2=O)CC1,-8.263
3,Cn1cc(N2CCC(NC(=O)c3c(F)cccc3F)C2=O)cn1 (stereo not drawn),-6.231
4,COc1ccc(Oc2ncccc2C(N)=O)cc1CN1CCCC1,-15.13
5,O=C(NCC(O)c1cccc(F)c1)C1CCN(C2CCCCC2)CC1 (stereo not drawn),-12.87
6,O=C(C1CCOCC1)N1CC[C@@H]2[C@H]1CCC(=O)N2c1ccccc1,-23.21
7,COC(=O)CN(Cc1ccccc1C)C(=O)CCCNC(=O)C1CC1,-13.3
8,NC(=O)CCSCc1cc(Br)cc2cccnc12,-18.43
9,COc1ccc(-n2ccc(CNCc3ccc(OC)c(O)c3)n2)cc1,-11.8
10,CN(C(=O)C1CCCC1)C(c1cccc(F)c1)c1ccccn1 (stereo not drawn),96.46
11,O=C(Cc1cn2ccccc2n1)N1CCCC(n2cccn2)C1 (stereo not drawn),62.83
12,CN(CC1COc2ccccc2O1)C(=O)C1=NN(C)C(=O)CC1 (stereo not drawn),-4.029
13,COc1ccc(-c2noc(C(=O)NCCN3CCCCC3)n2)cc1OC,-3.645
14,CCc1nc(CNC2CCCc3c2cnn3CC)cs1 (stereo not drawn),1.475
15,COCC(=O)N1CCc2ccc(=O)n(CC3CC3)c2CC1,104.1
16,CC(C)CN1CCc2c(CN(C)Cc3ccco3)cncc2C1.Cl.Cl.Cl,112.5
17,O=C([C@H]1C[C@H]2OCC[C@H]2N(CC2CC2)C1)N1CCCC1,-0.02998
18,COc1ccc(C2CCCN2c2cnccn2)c(OC)c1 (stereo not drawn),8.264
19,CCOCc1ncn2c1CN(S(=O)(=O)c1cccs1)CC2,-7.388
20,Cn1ccnc1COc1ccc(CO)cc1,4.503
21,CNc1cncc(C2CCCN2Cc2ccnc(C)n2)n1 (stereo not drawn),94.65
22,CN(C)S(=O)(=O)N1CCC(Oc2cnccn2)CC1,2.095

row,SMILES,Percent Effect [%]
1,CN(Cc1nc(N)c2ccccc2n1)C1CCCN(c2cccnn2)C1 (stereo not drawn),10.49
2,CCCc1cc(C(=O)N[C@H](C)[C@@H](O)c2ccc(O)cc2)n(C)n1,110
3,COCCNC(=O)C1CN(Cc2ccsc2)Cc2ccnn2C1 (stereo not drawn),3.328
4,CC1CCCCN1c1nc2c(c(=O)[nH]1)CCN(Cc1cccnc1)C2 (stereo not drawn),-7.907
5,CN(C)c1cc(CNC(=O)c2cn(-c3ccc(F)cc3)nn2)ccn1,-3.053
6,Cc1ccc(C(=O)NCCNC(=O)c2cncnc2C)cc1F,-5.207
7,O=C1NCC2(CCCN(C(=O)c3ccc4c(c3)CCO4)C2)O1 (stereo not drawn),16.66
8,Cn1cc(-c2csc(N3CCN(c4nccs4)CC3)n2)cn1,-4.686
9,O=C1NCCCCC1SCc1coc(-c2ccc(F)cc2)n1 (stereo not drawn),-0.7587
10,Cc1noc(CN2CCN(CCO)CC2)n1,-2.451
11,C[C@@H]1CN(S(=O)(=O)N2CCCCCC2)C[C@@]1(O)C1CCC1,19.36
12,Cc1cccc(CN2CCN(C(=O)c3cc(Cl)c[nH]c3=O)CC2)c1,-10.72
13,CCc1nc(C2CCCN2C(=O)c2ccc3c(c2)nnn3CC)no1 (stereo not drawn),-4.092
14,CC(C)(C)OC(=O)N1CC(CC(=O)NCc2ccsc2)C1,-134.2
15,Cc1nn(C)c(C)c1-c1cnc(CC2CCNCC2)cn1,154.2
16,CCOc1ccc2ccccc2c1CNCC1CCNCC1.Cl.Cl,8.229
17,COCCN1CC(C(=O)NCc2cccnc2-n2cccn2)CC1=O (stereo not drawn),120.6
18,Cc1ccc(CN2CCCC3(CCCC(=O)N3)C2)s1.O=C(O)C(F)(F)F (stereo not drawn),-10.23
19,CCOC(=O)C(CO)NC(=O)CCc1cccc(OC2CCCC2)c1 (stereo not drawn),-6.497
20,COCCN1C[C@H]2CC[C@@H]1CN(C(=O)CCc1n[nH]c(C)c1C)C2,0.4749
21,C[C@@H](N)C(=O)N1CC2(CCNCC2)c2cc(Cl)ccc21.Cl.Cl,85.61
22,Cc1cc2c(c(-c3cnccn3)c1)OC(CN)C2 (stereo not drawn),-6.126

row,SMILES,Percent Effect [%]
1,O=C(NCCN1CCCC(CO)C1)c1ccc2scnc2c1 (stereo not drawn),-0.5362
2,CCCc1cc(NCCCC2CCOC2)n2nccc2n1 (stereo not drawn),-21.79
3,Cc1noc(CCCC(=O)N2CCN(C)CC2c2ccccc2)n1 (stereo not drawn),7.741
4,Cc1nnc([C@@H]2C[C@H]3CN(C(=O)c4sccc4C)C[C@H]3O2)[nH]1,-0.8336
5,O=C(NCCn1cc(Cl)cn1)C1CCN(C(=O)C2CC2)CC1,13.04
6,CSCc1nc(C(C)(C)NC(=O)OC(C)(C)C)no1,6.132
7,Cc1[nH]ncc1CCCNC(=O)N1CCN2CCCCC2C1 (stereo not drawn),-2.363
8,CN(CC(=O)Nc1ccncc1)C1CCCN(c2cccnn2)C1 (stereo not drawn),95.39
9,O=C(NC1CCCC1)C1CCN(c2cc(-n3ccnc3)ncn2)CC1,-4.5
10,Cc1cc(=O)n(CC(=O)Nc2cccc(Cl)c2)nc1C,-4.372
11,CO[C@H]1CN(C(=O)c2cn3cc(C)ccc3n2)CC[C@@]12CCCO2,93.74
12,CCSCCNC(=O)Nc1cc(C(=O)N2CCOCC2)ccc1Cl,4.121
13,CCCc1n[nH]c(C2CN(C(=O)CCn3ccccc3=O)CCO2)n1 (stereo not drawn),104.2
14,COC(=O)c1cccc(C(=O)N2CCCCC2CCn2ccnc2C)c1 (stereo not drawn),-0.7359
15,COc1cc(OC)cc(-c2noc(CN)n2)c1,-5.186
16,O=C(c1cscn1)N1CCCC12CCCN(S(=O)(=O)c1ccccc1)C2 (stereo not drawn),-2.919
17,Cc1csc(N2CCN(CCCN3CCCC3=O)CC2)n1,-4.511
18,O=C(c1ccc(C2CCCO2)s1)N1CCOCC1 (stereo not drawn),12.38
19,CN(Cc1cccnc1)[C@@H]1CN(Cc2cnn(C)c2)[C@@H]2CCCO[C@H]12.O=C(O)C(F)(F)F.O=C(O)C(F)(F)F.O=C(O)C(F)(F)F.O=C(O)C(F)(F)F,88.39
20,O=C(c1ccc(Cl)cc1)N1CCC(N2CCCCC2=O)CC1,103
21,CC(O)CN1CCN(C(=O)c2ccc(N(C)C)nn2)CC1 (stereo not drawn),2.216
22,CC(=O)N(Cc1noc(C2CC2)n1)C1CCN(Cc2ccccc2)C1 (stereo not drawn),96.7

row,SMILES,Percent Effect [%]
1,COc1cccc(CCNC(=O)c2ccc(=O)n(C)c2)c1,11.31
2,Cc1cc(CN(C)Cc2ccccc2N2CCCCC2)n[nH]1,185.5
3,O=C(Cc1cccnc1)N1CCCC2(CCN(C3CCOCC3)C2)C1.O=C(O)C(F)(F)F.O=C(O)C(F)(F)F (stereo not drawn),3.784
4,O=C(COc1cccc(F)c1)N1C[C@H](CO)C[C@H](CN2CCCC2)C1,-0.9347
5,CC(O)(CNC(=O)NCc1cccc(-n2cncn2)c1)c1ccco1 (stereo not drawn),22.01
6,CCC(=O)N1CCN(C(=O)c2ccc(OC)o2)[C@H]2CS(=O)(=O)C[C@H]21,0.8171
7,CCN(C(=O)CNC1CCc2ncnn2C1)C1=CCCCC1 (stereo not drawn),-6.833
8,CCc1nnc(C(C)N(C)Cc2c(C)nn(-c3ccccc3)c2C)o1 (stereo not drawn),1.844
9,Cc1cc(C)cc(C(C)NCc2nnc(C)s2)c1 (stereo not drawn),-26.09
10,CC(C)N1CCC(c2cnc(-c3cn[nH]c3)cn2)CC1,107.4
11,CCOCc1ncn2c1CN(C(=O)Nc1ccc(CC)cc1)CC2,108
12,COCC(c1cccc(C(F)(F)F)c1)N(C)C(=O)c1cc(C)n[nH]1 (stereo not drawn),-9.299
13,CCc1noc(CC)c1CNC(=O)Nc1cccc(C(=O)N(C)C)c1,14.38
14,CCCN1C(=O)c2ccccc2C1OC (stereo not drawn),104.1
15,CCNc1ccnc(NC2CCN(C(=O)c3ccc(C)cc3)CC2)n1,10.68
16,O=C(CCc1ccco1)Nc1ncn(CC(=O)N2CCCCCC2)n1,1.429
17,COCCN(Cc1ccc(OC)nc1)Cc1cccs1,6.12
18,CN(C)C(=O)C1CCC2(CCN(C(=O)Nc3cccc(F)c3)CC2)O1 (stereo not drawn),98.46
19,Cc1cc(C)n(CC2CCCN2C(=O)c2ccc(C(N)=O)cn2)n1 (stereo not drawn),-1.212
20,Cc1n[nH]c(C)c1NC(=O)CN1CCCC1c1noc(C2CC2)n1 (stereo not drawn),90.47
21,Cc1ccc(N(C)[C@@H]2CC[C@@H]3CN(C(=O)C4CCOCC4)C[C@@H]32)nn1,186.8
22,O=C(O)c1ccccc1CN1CCCC(Cc2ccn[nH]2)C1 (stereo not drawn),106.4

row,SMILES,Percent Effect [%]
1,CCCC(C)(C)NC(=O)CCN1CCOC1=O,8.427
2,CCn1c(C)nnc1CN(C)C1CCN(Cc2cnc(C)cn2)C1 (stereo not drawn),-10.08
3,O=C(C1CCOCC1)N1CCC2(CC1)CC(Oc1ccccc1)CO2 (stereo not drawn),2.022
4,CSCC(=O)N1CCC2(CC1)c1ccccc1CC2O (stereo not drawn),-1.136
5,CC(C)NC(=O)N1CCCCC1c1nnc2n1CCNC2 (stereo not drawn),134
6,CN(C)c1nc(NCc2cccnc2N)ncc1F,20.84
7,CCOc1ccc(CN2CCN(C(=O)c3cc(C4CC4)[nH]n3)CC2)cc1,100.1
8,CC(=O)N1CCN(c2nc(C(F)(F)F)nc3sc(C)c(C)c23)CC1,10.88
9,c1ccc(C2CCCN(c3cncc(-n4cccn4)n3)CC2)cc1 (stereo not drawn),13.07
10,CC1CN(c2ccc(CNC(=O)NCCn3ccnc3)cn2)CCO1 (stereo not drawn),-7.777
11,c1ncn(CC2CCCCN2Cc2csc(C3CCCC3)n2)n1 (stereo not drawn),3.175
12,CC(C)c1ccc(-n2ncc(C(=O)N(C)C3CCN(C)CC3)c2N)cc1,117
13,COc1ccnc(CN2CCCC(CCc3ccccc3)C2)c1OC (stereo not drawn),-14.6
14,CNS(=O)(=O)Cc1ccc(CNc2cncc(-n3cccn3)n2)cc1,3.239
15,CC1=Nc2c(c(O)nn2C2CCOCC2)C(c2cccnc2)S1 (stereo not drawn),111.6
16,COc1ccccc1OCc1cc(C(=O)N2CCOCC2CO)n[nH]1 (stereo not drawn),-19.45
17,O=C(COCC1CCCO1)N(Cc1cccnc1)c1ccc(F)cc1 (stereo not drawn),100.3
18,CCc1ccc(CN2CCC(CNS(=O)(=O)C3CC3)C2)nc1 (stereo not drawn),-5.185
19,c1cc2c(cc1-c1noc3c1CN(C1CCC1)CC3)OCO2,-7.391
20,Cc1nc(S(=O)(=O)CCn2cccn2)n(C2CCCC2)c1C,-3.165

# Reference: ChEMBL document CHEMBL3988442, “University of Dundee, Small-Polar-MMV Screening Library” (2021)
